Experimental data as given in PubChem BioAssay (NCATS).
Where “and” joins values, the source holds several entries; their conditions need not be identical. Equal values may be shown once. Unmarked numbers belong to inactive results. Records with an inconclusive call do not appear. Entries that show only a call come without a potency. Calls of active or inactive are those of the source. Unless noted, calls follow the shape of the dose curve; as a rule, active = well fitted curve in the direction sought with a large enough effect; inconclusive = small, poorly fitted or top-dose-only effect, or another doubt; inactive = no such curve, though single readings can be large; an effect the other way counts as inactive or inconclusive.

How the values were obtained:
PA-1 = assay: Primary qHTS to identify gynecologic anti-cancer compounds using libraries of approved drugs and bioactive compounds (AID 1345084); conditions: Gynecologic cancer cell panel viability, ATPlite luminescence, 48 h; series mostly up to 57.5 µM; also: nearly all actives have a fitted effect of over 55% in size; also: potency is read from the fitted curve at half-maximal effect
How it was run: (§1)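 Luminescence from the ATPlite ATP-monitoring reagent indicates viable cell number; lower signal means cytotoxicity. Cells received compound 16 h after seeding and were exposed for 48 h across five concentrations.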

SKOV3 = assay: as above; conditions: Gynecologic cancer cell panel viability, ATPlite luminescence, 48 h; series mostly up to 57.5 µM
How it was run: as §1

Tov-21-G = assay: as above; conditions: Gynecologic cancer cell panel viability, ATPlite luminescence, 48 h; series mostly up to 57.5 µM
How it was run: as §1

Tov112D = assay: as above; conditions: Gynecologic cancer cell panel viability, ATPlite luminescence, 48 h; series mostly up to 57.5 µM
How it was run: as §1

[1] = Drug repurposing screens with cells derived from glioblastoma tumor samples (AID 1345199); conditions: GBM patient neurospheres viability, ATP luminescence, 48 h; also: nearly all actives have a fitted effect of over 40% in size; also: potency is read from the fitted curve at half-maximal effect
How it was run: (§2)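 Primary testing used CD133+ neurospheres from four GBM patients, seven concentrations, 48 h exposure and ATP-based viability; confirmation added three slower-growing patient lines.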

astro = assay: as above; conditions: viability, ATP luminescence, 48 h; series mostly up to 45.9 µM
How it was run: as §2

[2] = target: Nuclear receptor subfamily 1 group I member 2 (Rattus norvegicus) (UniProt Q9R1A7); assay: qHTS assay for small molecule activators of the rat pregnane X receptor (rPXR) signaling pathway (AID 651751; call rule not given here); conditions: rPXR reporter cells, luciferase (One-Glo), 24 h
Sequence of Nuclear receptor subfamily 1 group I member 2 (Rattus norvegicus) (Q9R1A7 whole entry, looked up): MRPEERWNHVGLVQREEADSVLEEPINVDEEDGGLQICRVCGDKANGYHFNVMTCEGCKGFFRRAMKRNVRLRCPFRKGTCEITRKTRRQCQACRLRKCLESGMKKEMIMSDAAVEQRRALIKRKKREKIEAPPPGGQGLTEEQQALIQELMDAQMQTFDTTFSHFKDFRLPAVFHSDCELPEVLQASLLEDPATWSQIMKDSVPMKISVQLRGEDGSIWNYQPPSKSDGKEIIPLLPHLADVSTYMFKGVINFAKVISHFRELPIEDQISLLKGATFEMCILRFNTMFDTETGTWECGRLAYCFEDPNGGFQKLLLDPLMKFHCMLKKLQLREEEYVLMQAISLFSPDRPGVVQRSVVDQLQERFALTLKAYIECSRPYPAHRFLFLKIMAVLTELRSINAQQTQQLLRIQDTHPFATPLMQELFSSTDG

[3] = qHTS assay for small molecule activators of the human pregnane X receptor (PXR) signaling pathway (AID 720659; call rule not given here)
[4] = at 20 µM (top of the series), tumour line C
[5] = at 21.2 µM (top of the series), tumour line B
[6] = at 21.2 µM (top of the series), tumour line D
[7] = at 21.3 µM (top of the series), tumour line A
[8] = at 45.9 µM (top of the series), tumour line B
[9] = at 45.9 µM (top of the series), tumour line D
[10] = at 46 µM (top of the series), tumour line A
[11] = at 46.1 µM (top of the series), tumour line C

Row | Structure (SMILES) | Potency (PA-1) | Potency (SKOV3) | Potency (Tov-21-G) | Potency (Tov112D) | activity, negative = cell killing [1, 4] [%] | activity, negative = cell killing [1, 5] [%] | activity, negative = cell killing [1, 6] [%] | activity, negative = cell killing [1, 7] [%] | Potency (astro) | activity, negative = cell killing [1, 8] | activity, negative = cell killing [1, 9] | activity, negative = cell killing [1, 10] [%] | activity, negative = cell killing [1, 11] | Potency ([1]; tumour line A) | max response [2] [%] | outcome [3]
1 | CCOC(=O)n1ccn(C)c1=S | inactive | inactive | inactive | inactive | 6.23 | -8.85 | 1.59 | -18.4 | inactive | – | – | – | – | – | – | –
2 | C[C@]12C=CC(=O)C=C1[C@@H](F)C[C@@H]1[C@@H]2[C@@H](O)C[C@@]2(C)[C@H]1CC[C@]2(O)C(=O)CO | inactive | inactive | inactive | inactive | – | – | – | – | inactive | -7.25% and -6.51% | -13.8% and -3.47% | -18 | -19.6% and -9.59% | – | – | –
3 | CN=C(NC#N)NCCSCc1csc(N=C(N)N)n1 | inactive | inactive | inactive | inactive | – | – | – | – | inactive | -9.85% | 14.9% | -18.5 | -6.9% | – | – | –
4 | N[C@@H](CCC(=O)N[C@@H](CS)C(=O)NCC(=O)O)C(=O)O | inactive | inactive | inactive | inactive | – | – | – | – | inactive | -10.5% | -6.47% | -29.7 | 10.6% | – | – | –
5 | CC[N+](CC)(CCNC(=O)C(=O)NCC[N+](CC)(CC)Cc1ccccc1Cl)Cc1ccccc1Cl | inactive | inactive | inactive | inactive | – | – | – | – | inactive | -6.34% | -19.6% | -23.4 | 15.3% | – | – | –
6 | CCCCC(=O)O[C@]1(C(=O)CO)CC[C@H]2[C@@H]3CCC4=CC(=O)CC[C@]4(C)[C@H]3[C@@H](O)C[C@@]21C | inactive | inactive | inactive | inactive | – | – | – | – | inactive | -13.9% | -13.5% | -14.6 | -22.7% | – | – | –
7 | CC1(C)O[C@@H]2C[C@H]3[C@@H]4CCC5=CC(=O)CC[C@]5(C)[C@@]4(F)[C@@H](O)C[C@]3(C)[C@]2(C(=O)CCl)O1 | inactive | inactive | inactive | inactive | -1.51 | -4.88 | 2.26 | 3.38 | inactive | – | – | – | – | – | – | –
8 | CCCC(=O)O[C@]1(C(=O)CO)CC[C@H]2[C@@H]3CCC4=CC(=O)CC[C@]4(C)[C@H]3[C@@H](O)C[C@@]21C | inactive | inactive | inactive | inactive | – | – | – | – | inactive | 1.95% | -21.3% | -2.7 | 6.32% | – | – | –
9 | COc1cccc(OC)c1C(=O)N[C@@H]1C(=O)N2[C@@H]1SC(C)(C)[C@@H]2C(=O)O | inactive | inactive | inactive | inactive | – | – | – | – | inactive | -0.637% | -7.13% | -15.4 | 14.7% | – | – | –
10 | CCOC(=O)[C@H](CCc1ccccc1)N[C@@H](C)C(=O)N1Cc2ccccc2C[C@H]1C(=O)O | inactive | inactive | inactive | inactive | – | – | – | – | inactive | -8.88% | -11.4% | -15.3 | 11.9% | – | – | –
11 | CC(C)NC[C@@H](O)COc1cccc2ccccc12 | inactive | inactive | inactive | inactive | – | – | – | – | inactive | -11.2% | -22.3% | – | -5.6% | 28.2 µM (active) | – | –
12 | O=C1OC2(c3ccc(O)cc3Oc3cc(O)ccc32)c2ccccc21 | inactive | inactive | inactive | inactive | – | – | – | – | inactive | -8.7% and -8.22% | -3.66% and -8.86% | -6.74 | 11.7% and -10.7% | – | – | –
13 | COC(=O)[C@@H]1CC2=CC(=O)CC[C@]2(C)[C@@]23O[C@@H]2C[C@@]2(C)[C@@H](CC[C@@]24CCC(=O)O4)[C@H]13 | inactive | inactive | inactive | inactive | – | – | – | – | inactive | -3.02% | -20% | -25 | -18.4% | – | – | –
14 | CC1(C)O[C@@H]2[C@@H](CO[C@@]3(COS(N)(=O)=O)OC(C)(C)O[C@@H]23)O1 | inactive | inactive | inactive | inactive | – | – | – | – | inactive | 2.05% | -22.3% | -14.9 | -2.36% | – | – | –
15 | C[C@@H](CN(C)C)CN1c2ccccc2Sc2ccccc21 | inactive | 17.8 µM (active) | inactive | inactive | 31.6 | -28.5 | – | – | inactive | – | – | – | – | 8.91 µM (active) | – | –
16 | CC(O)(P(=O)(O)O)P(=O)(O)O | inactive | inactive | inactive | inactive | – | – | – | – | inactive | -12.4% | 0.0097% | -26.7 | -3.69% | – | -3.46 | inactive
